Values joined by “and” are separate entries in the source; they are usually repeats but may differ in a detail not shown here. Equal entries are not always repeated. About 2,000 (36%) of roughly 5,500 compounds were called active. About 18% were inconclusive and are not listed. Cut-off read from the data, not from the text of the source: active = normalized growth mostly below about 0.91 (no sharp cut-off); inconclusive = no clear call, values can overlap the other calls; inactive = mostly above about 0.92. Some of the results follow.
Experiment: chemical genetic growth profiling, strain panel (AID 1159580);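 note: tested at 20 µM; growth read once vehicle control cultures reached saturation at 30 °C; 1 = growth at the plate median or of vehicle wells; lower values mean less growth of the strain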
Details: growth OD

Measured: normalized growth

COc1ccccc1N1CCN(CCCNc2cc(=O)n(C)c(=O)n2C)CC1
inactive: S. cerevisiae deletion strains, locus YJR043C, strain POL32, hits give low values 1.01 | S. cerevisiae deletion strains, locus YJR075W, strain HOC1, hits give low values 0.991 | S. cerevisiae deletion strains, locus YKL009W, strain mrt4, hits give low values 0.976 | S. cerevisiae deletion strains, locus YKL068W, hits give low values 0.978 | S. cerevisiae deletion strains, locus YKL085W, strain MDH1 (second series), hits give low values 0.985 | S. cerevisiae deletion strains, locus YKL085W, strain MDH1, hits give low values 0.985 | S. cerevisiae deletion strains, locus YKL160W, strain elf1, hits give low values 0.995 | S. cerevisiae deletion strains, locus YKL190W, strain CNB1, hits give low values 0.986 | S. cerevisiae deletion strains, locus YKR001C, strain vps1, hits give low values 0.982 | S. cerevisiae deletion strains, locus YKR026C, strain gcn3, hits give low values 1.02 | S. cerevisiae deletion strains, locus YKR091W, strain srl3, hits give low values 1.01 | S. cerevisiae deletion strains, locus YLL001W, strain dnm1, hits give low values 1.02 | S. cerevisiae deletion strains, locus YLL026W, hits give low values 1.01 | S. cerevisiae deletion strains, locus YLL041C, strain sdh2, hits give low values 1.01 | S. cerevisiae deletion strains, locus YLR027C, strain aat2, hits give low values 1.01 | S. cerevisiae deletion strains, locus YLR039C, strain RIC1, hits give low values 0.937 | S. cerevisiae deletion strains, locus YLR058C, strain SHM2, hits give low values 0.974 | S. cerevisiae deletion strains, locus YLR102C, strain apc9, hits give low values 0.988 | S. cerevisiae deletion strains, locus YLR221C, strain rsa3, hits give low values 1.01 | S. cerevisiae deletion strains, locus YLR258W, strain gsy2, hits give low values 1.02 | S. cerevisiae deletion strains, locus YLR262C, strain YPT6 (second series), hits give low values 1.03 | S. cerevisiae deletion strains, locus YLR262C, strain YPT6, hits give low values 0.857 | S. cerevisiae deletion strains, locus YLR268W, strain sec22, hits give low values 0.982 | S. cerevisiae deletion strains, locus YLR320W, strain mms22, hits give low values 1.02 | S. cerevisiae deletion strains, locus YLR330W, strain CHS5, hits give low values 0.982 | S. cerevisiae deletion strains, locus YLR342W, strain FKS1 (second series), hits give low values 1.03 | S. cerevisiae deletion strains, locus YLR342W, strain FKS1, hits give low values 1.01 | S. cerevisiae deletion strains, locus YLR357W, strain rsc2, hits give low values 1.03 | S. cerevisiae deletion strains, locus YLR370C, strain arc18, hits give low values 1.03 | S. cerevisiae deletion strains, locus YLR371W, strain rom2, hits give low values 1 | S. cerevisiae deletion strains, locus YLR384C, strain iki3, hits give low values 1.02 | S. cerevisiae deletion strains, locus YLR418C, strain cdc73, hits give low values 0.97 | S. cerevisiae deletion strains, locus YML016C, strain PPZ1, hits give low values 0.983 | S. cerevisiae deletion strains, locus YML032C, strain rad52, hits give low values 1.01 | S. cerevisiae deletion strains, locus YML120C, strain ndi1, hits give low values 1 | S. cerevisiae deletion strains, locus YML124C, strain tub3, hits give low values 0.997 | S. cerevisiae deletion strains, locus YMR058W, strain fet3, hits give low values 1.01 | S. cerevisiae deletion strains, locus YMR078C, strain ctf18, hits give low values 0.981 | S. cerevisiae deletion strains, locus YMR125W, strain sto1, hits give low values 1.01 | S. cerevisiae deletion strains, locus YMR129W, hits give low values 1.02 | S. cerevisiae deletion strains, locus YMR205C, strain PFK2, hits give low values 1.01 | S. cerevisiae deletion strains, locus YMR223W, strain ubp8, hits give low values 1 | S. cerevisiae deletion strains, locus YMR231W, strain pep5, hits give low values 1.02 | S. cerevisiae deletion strains, locus YMR263W, strain SAP30, hits give low values 0.975 | S. cerevisiae deletion strains, locus YMR307W, strain GAS1, hits give low values 0.969 and 1.01 | S. cerevisiae deletion strains, locus YNL067W, strain RPL9B, hits give low values 0.977 | S. cerevisiae deletion strains, locus YNL071W, strain lat1, hits give low values 1.02 | S. cerevisiae deletion strains, locus YNL128W, strain TEP1, hits give low values 0.983 and 1.01 | S. cerevisiae deletion strains, locus YNL153C, strain GIM3, hits give low values 0.977 | S. cerevisiae deletion strains, locus YNL175C, strain NOP13, hits give low values 1 | S. cerevisiae deletion strains, locus YNL197C, strain WHI3, hits give low values 1 | S. cerevisiae deletion strains, locus YNL209W, strain ssb2, hits give low values 1.01 | S. cerevisiae deletion strains, locus YNL224C, strain SQS1, hits give low values 1 | S. cerevisiae deletion strains, locus YNL233W, strain BNI4, hits give low values 0.986 | S. cerevisiae deletion strains, locus YNL248C, strain rpa49, hits give low values 1 | S. cerevisiae deletion strains, locus YNL250W, strain rad50, hits give low values 0.983 | S. cerevisiae deletion strains, locus YNL271C, strain bni1, hits give low values 0.992 | S. cerevisiae deletion strains, locus YNL298W, strain CLA4, hits give low values 0.982 | S. cerevisiae deletion strains, locus YNL307C, strain MCK1, hits give low values 1.01 | S. cerevisiae deletion strains, locus YNL322C, strain KRE1 (second series), hits give low values 1.01 | S. cerevisiae deletion strains, locus YNL322C, strain KRE1, hits give low values 0.977 and 1.02 | S. cerevisiae deletion strains, locus YNR049C, strain mso1, hits give low values 1.02 | S. cerevisiae deletion strains, locus YNR052C, strain pop2, hits give low values 0.997 | S. cerevisiae deletion strains, locus YOL006C, strain TOP1, hits give low values 0.959 | S. cerevisiae deletion strains, locus YOL012C, strain htz1 0.738 | S. cerevisiae deletion strains, locus YOL147C, strain pex11, hits give low values 0.992 | S. cerevisiae deletion strains, locus YOR001W, strain rrp6, hits give low values 1.02 | S. cerevisiae deletion strains, locus YOR061W, strain CKA2, hits give low values 0.963 | S. cerevisiae deletion strains, locus YOR069W, strain VPS5, hits give low values 0.995 | S. cerevisiae deletion strains, locus YOR070C, strain gyp1, hits give low values 1.01 | S. cerevisiae deletion strains, locus YOR080W, strain dia2, hits give low values 1.01 | S. cerevisiae deletion strains, locus YOR083W, strain WHI5 (second series), hits give low values 0.992 | S. cerevisiae deletion strains, locus YOR083W, strain WHI5, hits give low values 0.989 | S. cerevisiae deletion strains, locus YOR106W, strain vam3, hits give low values 1.01 | S. cerevisiae deletion strains, locus YOR136W, strain idh2, hits give low values 0.997 | S. cerevisiae deletion strains, locus YOR144C, strain elg1, hits give low values 0.996 | S. cerevisiae deletion strains, locus YOR184W, strain ser1, hits give low values 1 | S. cerevisiae deletion strains, locus YOR265W, strain rbl2, hits give low values 1.01 | S. cerevisiae deletion strains, locus YOR270C, strain vph1, hits give low values 1.03 | S. cerevisiae deletion strains, locus YOR290C, strain snf2, hits give low values 1 | S. cerevisiae deletion strains, locus YOR316C, strain cot1, hits give low values 0.988 | S. cerevisiae deletion strains, locus YPL051W, strain arl3, hits give low values 1.01 | S. cerevisiae deletion strains, locus YPL055C, strain LGE1, hits give low values 0.965 | S. cerevisiae deletion strains, locus YPL078C, strain atp4, hits give low values 1.03 | S. cerevisiae deletion strains, locus YPL106C, strain sse1, hits give low values 1.01 | S. cerevisiae deletion strains, locus YPL240C, strain hsp82, hits give low values 1.03 | S. cerevisiae deletion strains, locus YPL241C, strain CIN2, hits give low values 1 and 0.997 | S. cerevisiae deletion strains, locus YPR119W, strain clb2, hits give low values 0.999 | S. cerevisiae deletion strains, locus YPR141C, strain kar3, hits give low values 0.967 | S. cerevisiae deletion strains, locus YPR163C, strain tif3, hits give low values 1 | S. cerevisiae deletion strains, locus YPR167C, strain met16, hits give low values 0.984 | S. cerevisiae deletion strains, strain wtn01, hits give low values 0.991 | S. cerevisiae strains, strain wild type, hits give low values 0.997
